Screen size: about 52,000 compounds; about 4,300 (8.3%) were called active. For the sample, actives were picked, then their nearest neighbours and some compounds at random. Values without a mark were called inactive. Cut-off read from the data, not from the text of the source: active = survival mostly below about 52% (no sharp cut-off); inactive = mostly above about 56%.
Each compound was assayed on DeltatarO mutant (assay: S. aureus survival, RN4220 and DeltatarO strains – OD600, teichoic acid synthesis inhibitors, primary screen (AID 463173)). Conditions: S. aureus RN4220 wild type/DeltatarO growth, OD600, 18 h, stronger effect = lower value, screened at 18.75 µg/mL (by protocol).

Structure (SMILES) | survival
COc1ccc(CCNC(=O)C(C)n2nc(C)c3sc4ccccc4c3c2=O)cc1OC (centres undefined) | 110%
Cc1cc(NS(=O)(=O)c2ccc(NC(=O)COc3c(C)cc(Br)cc3C)cc2)no1 | 110%
CCOc1ccc(-c2cc(NC(=O)Nc3cccc(C(C)=O)c3)c(C(=O)OC)s2)cc1 | 53%
Cc1ccn2c(Nc3ccccc3C)c(-c3cccnc3)nc2c1 | 81%
Cc1cc(C)cc(OCCSc2nc(-c3cccs3)nc3cc(=O)[nH]n23)c1 | 67%
CCS(=O)(=O)N1CCc2cc(C(=O)Nc3cccc(NC(C)=O)c3)ccc21 | 42% (active)
COc1ccccc1NC(=O)CCCOc1cc(=O)n(C)c2ccccc12 | 114%
CC(C)NC(=O)c1cc2c(Cl)nc3ccccc3c2s1 | 56%
CCOC(=O)COc1ccc(F)cc1C(=O)c1ccn2nc(-c3ccc(C)cc3)cc2n1 | 80%
Cc1ccc2c(c1)-c1onc(C(=O)N(C)c3cccc(C(F)(F)F)c3)c1CO2 | 108%
O=C(NCc1ccco1)C(c1ccco1)N(C(=O)Cn1nnc2ccccc21)c1ccccc1 (centres undefined) | 65%
CC(C)OCCCNC(=O)CSc1c2c(nc3ccc(Cl)cc13)CCCC2 | 71%
Cc1ccccc1NC(=O)c1sc2nc3n(c(=O)c2c1C)N=C(c1ccccc1)CS3 | 88%
COc1ccc(-c2nn3c(=O)cc(CN4CCN(C(=O)Nc5ccc(C)c(Cl)c5)CC4)nc3s2)cc1 | 78%
CCCC1CC(C)(c2csc(NCC)n2)OC1=O (centres undefined) | 71% (active)
Cn1nc(-c2ccccc2)c(-c2ccccc2)c(C(=O)Nc2ccc(S(N)(=O)=O)cc2)c1=O | 49% (active)
Cn1c2ccccc2c2c(C(=O)N3CCN(c4ccc(F)cc4)CC3)cn(C3CCCCC3)c(=O)c21 | 132%
COc1ccc(NC(=O)c2cc(S(=O)(=O)N3CCCCC3)cn2C)cc1Cl | 78%
Cc1ccc(-c2nc3n(n2)C(=O)CC(c2ccc(C)cc2)S3)cc1 (centres undefined) | 90%
CC(C(=O)Nc1ccccc1C(=O)N1CCCC1)n1nnc2ccccc21 (centres undefined) | 77%
COc1ccc(C(=O)NCc2ccc3c(c2)CCN3C(=O)c2ccccc2)cc1 | 84%
COc1ccc(CCNC(=O)c2ccc3c(c2)CCN3S(C)(=O)=O)cc1 | 82%
CCOc1ccc(C(=O)N(Cc2nc(-c3cccc(C)c3)no2)C(C)C)cc1 | 0% (active)
O=C(CSc1nc2ccccc2n1CC(=O)N1CCCC1)N1CCCCC1 | 85%

Structure (SMILES) | survival
CCOC(=O)c1ccc(CN(Cc2ccc(F)cc2)S(=O)(=O)c2ccc(F)cc2)cc1 | 87%
CCOC(=O)c1cc(-c2ccccc2)n(CCC(=O)NCCc2ccccc2)c1C | 0% (active)
Cc1ccc(Cl)cc1NC(=O)NCc1cccn1Cc1ccc(F)cc1 | 104%
CC1C(=O)NN=C1C(=O)N/N=C\c1cccnc1 (centres undefined) | 87%
CCn1c(CNC(=O)C23CC4CC(CC(C4)C2)C3)nnc1SCC(=O)Nc1ccccc1 | 66%
COc1ccc(CCNC(=O)c2cccc(Nc3nc4ccccc4nc3-n3nc(C)cc3C)c2)cc1OC | 91%
Cc1cccc(OCC(=O)Nc2ccc(Cl)c(-c3nc4ncccc4o3)c2)c1C | 62%
Cc1ccc(CNC(=O)c2ccc3oc(=O)n(Cc4ccccc4)c3c2)cc1 | 64%
Cc1cccc(CSc2ncc(Cl)c(C(=O)Nc3sc4c(c3C(N)=O)CCCC4)n2)c1 | 112%
CCC(C(=O)Nc1cc(C)ccc1OC)n1nnc(C(=O)OC)c1C(=O)OC (centres undefined) | 94%
CN(C)c1cccc(C(=O)N2CCC(c3ccncc3)CC2)c1 | 88%
COC(=O)c1ccccc1NC(=O)c1cc2ccccn2n1 | 73%
CCN(c1ccccc1)S(=O)(=O)c1nnc(NC(=O)C(C)Oc2ccccc2)s1 (centres undefined) | 43%
CC(Sc1nnc(-c2ccccc2Br)o1)C(=O)Nc1cccc(Cl)c1 (centres undefined) | 34% (active)
COc1cc(C2c3c(oc4ccc(F)cc4c3=O)C(=O)N2c2nc(C)c(C)s2)cc(OC)c1OC (centres undefined) | 157%
Cc1[nH]n(-c2ccccc2)c(=O)c1/C=N/NC(=O)c1ccccc1 | 50%
Cc1cc(C)cc(-n2ccnc2SCC(=O)Nc2nc3ccc(C)cc3s2)c1 | 52% (active)
Cc1ccc(-n2c(=O)c3c(cnn3C)n(CC(=O)Nc3cccc(C)c3)c2=O)cc1 | 64%
CC(C)CN1CCc2nc(N3CCN(C)CC3)ncc2C1 | 83%
CCc1nnc2c(NCc3cccc(OC)c3)nc3ccccc3n12 | 89%
Cc1oc(-c2cccc(Cl)c2)nc1CN1CCCC(C(=O)NCCc2ccc(Cl)cc2)C1 (centres undefined) | -6% (active)
CCN(CC)CCSc1nc2ccc(OC)cc2[nH]1 | 70% (active)
CCc1ccc(CNC(=O)CCn2c(=O)c3cccn3c3ccc(F)cc32)cc1 | 91%
CCOC(=O)c1oc2c(c1C)-c1nn(Cc3ccc(Cl)cc3)cc1CC2 | 16% (active)

Structure (SMILES) | survival
COc1ccc(CCNC(=O)c2ccc3c(c2)nc2n3CCCCC2)cc1OC | 75%
COc1ccccc1C(=O)Nc1cc2c(cc1N1CCCC1)n(C)c(=O)c(=O)n2C | 89%
Cc1ccc(CN(C(=O)COc2ccccc2[N+](=O)[O-])c2ccccn2)cc1 | 46%
COc1ccc(S(=O)(=O)n2nc(C)c(S(=O)(=O)N3CCCCCC3)c2C)cc1OC | 6% (active)
O=C(Nc1cccc(Br)c1)c1cc(-c2ccc3c(c2)OCCO3)on1 | 47%
Cc1ccc(C2=CC(c3ccc(Cl)cc3)n3nc(-c4ccc(C)cc4)nc3N2)cc1 (centres undefined) | 44%
O=C(NCc1ccco1)c1ccccc1 | 67%
CCC(=O)N1CCc2cc(S(=O)(=O)NC(Cc3ccccc3)C(=O)NCc3ccccc3)ccc21 (centres undefined) | 65%
CN(C)S(=O)(=O)c1ccc(C(=O)NCCSc2c(-c3ccc(Br)cc3)[nH]c3ccccc23)cc1 | 74%
COc1ccc(CNC(=O)c2ccc(NC(=O)N3CCSc4ccccc43)cc2)cc1 | 56%
CCOC(=O)C1=C(CN2CCN(c3ccccc3F)CC2)NC(=O)NC1c1ccc(OC)cc1 (centres undefined) | 70%
COc1ccc(-c2nc3ccccc3n3c(-c4ccccc4)c4c(=O)n(C)c(=O)n(C)c4c23)cc1 | 80%
COCCNC(=O)Cn1nc(C)c2c(C)n(-c3ccc(C)cc3)nc2c1=O | 135%
Oc1ccc(Nc2ncnc3ccccc23)cc1 | 77%
Cc1ccc(-n2nc3c(=O)n(C(C)C(=O)NCc4ccco4)nc(C)c3c2C)cc1 (centres undefined) | 47% (active)
Cc1cccnc1Nc1nc(-c2cccnc2)cs1 | 48%
COc1ccc(C(=O)CC2(O)C(=O)N(CCc3ccccc3)c3ccc(Br)cc32)cc1OC (centres undefined) | 53%
CCN(c1ccc(C)cc1)S(=O)(=O)c1nnc(NC(=O)c2cccs2)s1 | 14% (active)
CC(=O)c1cccc(NC(=O)c2cc3c(s2)-c2c(C)cccc2OC3)c1 | 120%
CCOc1ccc(NC(=O)CCNS(=O)(=O)c2cccc3nsnc23)cc1 | 52%
COc1cc(NC(=O)CSc2nc(C)c(C(=O)Nc3ccccc3)c(-c3ccc(OC)c(OC)c3)c2C#N)c(OC)cc1Cl | 61%
CCCSCCCNC(=O)CN1C(=O)CCn2nc(-c3cn(C)c4ccccc34)cc21 | 77%
Cc1nc2nc(CNC(=O)c3cccc(F)c3)nn2c(C)c1CCC(=O)Nc1cccc(Cl)c1 | 110%
CCc1ccc(-c2nc(CN3CCCC(C(=O)N4CCN(c5cc(Cl)ccc5C)CC4)C3)c(C)o2)cc1 (centres undefined) | 70%

Structure (SMILES) | survival
CCCSc1nc2sc3c(c2c(=O)n1Cc1ccccc1)CC(C)(CC)OC3 (centres undefined) | 14% (active)
CCn1ccc2cc(S(=O)(=O)N3CCCN(C(=O)Nc4ccccc4OC)CC3)ccc21 | 80%
Cc1cc(C(F)(F)F)nn1-c1nc(-c2ccccc2)cc(C(F)(F)F)n1 | 17% (active)
O=C(Cn1ncc2c3ccccc3n(Cc3ccc(Cl)cc3)c2c1=O)NCCC1=CCCCC1 | 89%
Cc1nc2c(-c3ccccc3)c(C)nn2c(C)c1CCC(=O)NCc1cccc(Cl)c1 | 109%
CCC(=O)N1CCc2cc(Br)cc(S(=O)(=O)N3CCC(C(=O)Nc4ccc(OC)cc4)CC3)c21 | 8% (active)
O=C(Cn1c(=O)n(CCCS(=O)(=O)C2CCCCC2)c(=O)c2ccccc21)Nc1ccccc1C(F)(F)F | 91%
CCc1ccc(NC(=O)CCCn2nc(C)c3c(C)n(-c4ccccc4)nc3c2=O)cc1 | 81%
Cc1ccc(C)c(-n2c(CCC(=O)O)ccc2-c2ccc(Cl)cc2)c1 | 75%
COc1ccc(CCNC(=O)c2c[nH]n3c(=O)c(Cc4ccccc4Cl)c(C)nc23)cc1OC | 32% (active)
CCc1cccc(CC)c1NC(=O)Cn1nnc2sc(-c3ccccc3)cc2c1=O | 49%
Cc1c(C(=O)N(Cc2ccc(N(C)C)cc2)Cc2ccco2)oc2cc(Br)ccc12 | 68%
COc1ccc(OCc2ccc(-c3nc(C#N)c(N4CCC(C(N)=O)CC4)o3)o2)cc1 | 72%
COc1ccc(N2CCN(S(C)(=O)=O)CC2)cc1 | 86%
Oc1ccc(Nc2nc(-c3ccc(O)cc3)cs2)cc1 | 1% (active)
CCn1nnc2cc(C(=O)Nc3ccc(OC)cc3)ccc21 | 102%
COc1ccc(-c2cn3c(n2)sc2cc(C(=O)NCc4cccs4)ccc23)cc1 | 55% (active)
Clc1ccccc1-c1nnc(SCc2nc(-c3ccccc3)no2)n1-c1ccccc1 | 52%
COc1ccc(CNC(=O)c2ccc3c(c2)N(Cc2c(F)cccc2Cl)C(=O)CS3)cc1 | 124%
COc1ccc(Br)cc1CNC(=O)CCSCc1ccc(Cl)cc1 | 73%
COc1cccc(C2Nc3ccccc3-c3nnc(SCc4ccccc4)nc3O2)c1OC (centres undefined) | 140%
COc1ccc(N(C)C(=O)c2nc(-c3cccc(F)c3)n3c2CCCCC3)c(OC)c1 | 74%

Source: PubChem BioAssay AID463173 (ICCB-Longwood Screening Facility, Harvard Medical School, 2010)
